Set-up in all cases: scale not given: direction of the effect not stated beside the values
For assay [1], the target named is Protein translocase subunit SecA (Escherichia coli (strain K12)) (UniProt P10408). Nature of the assay: Assay to Identify E. coli SecA ATPase Inhibitors. It is filed as functional. Conditions: 30 µM.
Assay [2] deals with T1, Ubiquitin-activating enzyme e1, putative (Leishmania donovani (strain BPK282A1)) (UniProt E9BSI1).
T1 sequence (whole entry): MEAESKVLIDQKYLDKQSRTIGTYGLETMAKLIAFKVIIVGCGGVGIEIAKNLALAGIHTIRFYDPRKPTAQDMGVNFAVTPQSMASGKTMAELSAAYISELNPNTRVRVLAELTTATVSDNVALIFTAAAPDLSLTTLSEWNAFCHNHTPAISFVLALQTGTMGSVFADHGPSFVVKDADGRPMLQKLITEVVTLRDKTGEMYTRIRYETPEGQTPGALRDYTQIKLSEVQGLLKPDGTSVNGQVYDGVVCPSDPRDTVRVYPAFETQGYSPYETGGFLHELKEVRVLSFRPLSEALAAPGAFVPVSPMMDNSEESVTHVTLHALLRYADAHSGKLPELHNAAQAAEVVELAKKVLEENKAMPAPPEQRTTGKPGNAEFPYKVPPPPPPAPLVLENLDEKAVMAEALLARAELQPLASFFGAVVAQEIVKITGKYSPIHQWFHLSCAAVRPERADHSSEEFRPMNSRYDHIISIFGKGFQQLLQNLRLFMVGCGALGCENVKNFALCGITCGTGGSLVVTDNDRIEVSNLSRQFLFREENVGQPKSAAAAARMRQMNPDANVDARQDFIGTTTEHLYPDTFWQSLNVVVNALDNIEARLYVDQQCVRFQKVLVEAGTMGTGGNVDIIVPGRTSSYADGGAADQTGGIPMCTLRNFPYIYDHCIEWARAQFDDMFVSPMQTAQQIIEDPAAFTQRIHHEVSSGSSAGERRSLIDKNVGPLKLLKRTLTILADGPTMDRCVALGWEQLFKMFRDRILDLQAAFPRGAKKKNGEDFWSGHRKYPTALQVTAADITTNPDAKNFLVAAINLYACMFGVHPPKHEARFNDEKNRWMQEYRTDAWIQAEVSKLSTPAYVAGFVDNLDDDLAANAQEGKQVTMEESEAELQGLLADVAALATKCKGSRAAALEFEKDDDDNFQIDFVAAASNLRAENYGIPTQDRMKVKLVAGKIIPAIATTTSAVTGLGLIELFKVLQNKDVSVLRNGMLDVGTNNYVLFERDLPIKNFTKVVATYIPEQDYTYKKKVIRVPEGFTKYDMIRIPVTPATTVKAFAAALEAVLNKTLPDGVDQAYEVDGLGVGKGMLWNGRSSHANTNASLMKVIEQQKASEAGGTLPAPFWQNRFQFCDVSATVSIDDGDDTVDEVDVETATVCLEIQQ
Description: Leishmania donovani Ubiquitin Activating Enzyme (LdE1). Format: functional. Conditions: 30 µM.

The target of assay [3] is AMP-activated protein kinase, AMPK (Homo sapiens) (UniProt P54646+O43741+P54619+Q9UGJ0+Q9Y478+Q13131+Q9UGI9). Nature of the assay: AMP-dependent Kinase enzyme assay. An in vitro enzyme assay that detects ADP turnover that is directly proportional to AMPK activity. This uses naive AMPK that is activated during the assay with MK-8722. It is filed as functional. Conditions: 30 µM.

For assay [4], the target named is Sialic acid-binding Ig-like lectin 9 (Homo sapiens) (UniProt Q9Y336). Nature of the assay: Hs-Siglec9 ALPHAscreen SOP 20170721. Conditions: 10 µM. For orientation: Bead proximity is the source of the signal in Alpha formats.
A further assay relates to Trypanosoma cruzi. Description: Trypanosoma cruzi phosphomannomutase and mannose-1-phosphate guanylyltransferase assay. Conditions: 10 µM. It is filed as functional.
Assay [5] deals with T2, Arginase-2, mitochondrial (Homo sapiens) (UniProt P78540).
T2 sequence (whole entry): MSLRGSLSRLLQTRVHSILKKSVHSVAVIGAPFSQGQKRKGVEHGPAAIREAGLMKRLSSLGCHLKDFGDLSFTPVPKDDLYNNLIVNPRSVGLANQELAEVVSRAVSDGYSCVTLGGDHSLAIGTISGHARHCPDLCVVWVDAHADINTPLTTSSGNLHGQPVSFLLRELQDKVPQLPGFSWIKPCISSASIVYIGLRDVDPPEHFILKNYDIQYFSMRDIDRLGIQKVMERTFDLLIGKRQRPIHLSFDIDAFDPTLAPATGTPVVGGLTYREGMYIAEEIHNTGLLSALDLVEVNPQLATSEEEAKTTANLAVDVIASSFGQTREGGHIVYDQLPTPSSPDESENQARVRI
Nature of the assay: in vitro enzyme assay to detect the production of urea directly proportional to the activity of Arginase II. Note: in the data most compounds retested in dose-response had high values. Format: functional. Conditions: 33.3 µM.

Assay [6] has as its target T3, Proteasome subunit beta (Trypanosoma cruzi) (UniProt O96673).
T3 sequence (whole entry): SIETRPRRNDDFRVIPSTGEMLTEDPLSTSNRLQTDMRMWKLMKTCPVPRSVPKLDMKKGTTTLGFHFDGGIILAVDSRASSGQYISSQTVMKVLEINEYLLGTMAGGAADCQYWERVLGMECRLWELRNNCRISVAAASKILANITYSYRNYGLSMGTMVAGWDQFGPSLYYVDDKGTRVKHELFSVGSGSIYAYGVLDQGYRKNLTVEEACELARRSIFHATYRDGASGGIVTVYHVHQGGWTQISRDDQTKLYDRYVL
Description: Trypanosoma cruzi proteasome chymotrypsin-like activity (TcProtChymo) assay. Note: in the data most compounds retested in dose-response had high values. Format: functional. Conditions: 9.37 µM.

A further assay is filed under the species Homo sapiens. Nature of the assay: To identify inhibition of the IFN signalling (Jak-Stat) pathway via expression of an eGFP reporter gene under the control of an IFN-stimulated response element (ISRE) containing MxA promoter. Format: functional. Conditions: 30 µM.
In assay [7] the target is T4, Tyrosyl-tRNA synthetase, putative (Trypanosoma cruzi (strain CL Brener)) (UniProt Q4DSP6).
T4 sequence (whole entry): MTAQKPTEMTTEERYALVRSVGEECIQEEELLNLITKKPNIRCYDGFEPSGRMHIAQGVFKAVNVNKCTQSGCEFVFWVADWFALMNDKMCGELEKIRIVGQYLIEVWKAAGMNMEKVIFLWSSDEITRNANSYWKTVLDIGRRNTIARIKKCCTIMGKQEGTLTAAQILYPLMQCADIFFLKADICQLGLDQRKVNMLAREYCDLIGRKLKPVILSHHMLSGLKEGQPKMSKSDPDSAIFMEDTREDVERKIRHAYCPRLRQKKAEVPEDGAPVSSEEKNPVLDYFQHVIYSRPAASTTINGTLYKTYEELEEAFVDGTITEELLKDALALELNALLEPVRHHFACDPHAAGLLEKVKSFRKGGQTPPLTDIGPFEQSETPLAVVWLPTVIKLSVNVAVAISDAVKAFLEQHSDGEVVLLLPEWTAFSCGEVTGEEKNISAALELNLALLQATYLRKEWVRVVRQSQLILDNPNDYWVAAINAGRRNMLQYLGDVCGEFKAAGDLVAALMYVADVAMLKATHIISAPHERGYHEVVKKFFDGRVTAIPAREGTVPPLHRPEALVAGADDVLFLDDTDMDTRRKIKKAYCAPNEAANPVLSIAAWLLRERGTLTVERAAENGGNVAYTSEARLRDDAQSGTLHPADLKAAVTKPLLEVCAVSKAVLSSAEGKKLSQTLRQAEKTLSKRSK
Description: Trypanosoma cruzi tyrosyl tRNA synthetase (TcYRS) _High Tyrosine SOP. Note: in the data most compounds retested in dose-response had high values. Format: functional. Conditions: 30 µM.

Assay [8] deals with T4, Tyrosyl-tRNA synthetase, putative (Trypanosoma cruzi (strain CL Brener)). Nature of the assay: Trypanosoma cruzi tyrosyl tRNA synthetase (TcYRS) SOP. Format: functional. Conditions: 30 µM.
Assay [9] deals with Chromo domain-containing protein 1 (Saccharomyces cerevisiae (strain ATCC 204508 / S288c) (Baker's yeast)) (UniProt P32657). Nature of the assay: ScCHD-1 Enzyme Inhibition Assay. Note: in the data most compounds retested in dose-response had high values. Format: functional. Conditions: 30 µM.

For some assays here: Entries with a potency or affinity are not part of this list.

Sialic acid-binding Ig-like lectin 9 (Homo sapiens), sequence (Q9Y336 whole entry): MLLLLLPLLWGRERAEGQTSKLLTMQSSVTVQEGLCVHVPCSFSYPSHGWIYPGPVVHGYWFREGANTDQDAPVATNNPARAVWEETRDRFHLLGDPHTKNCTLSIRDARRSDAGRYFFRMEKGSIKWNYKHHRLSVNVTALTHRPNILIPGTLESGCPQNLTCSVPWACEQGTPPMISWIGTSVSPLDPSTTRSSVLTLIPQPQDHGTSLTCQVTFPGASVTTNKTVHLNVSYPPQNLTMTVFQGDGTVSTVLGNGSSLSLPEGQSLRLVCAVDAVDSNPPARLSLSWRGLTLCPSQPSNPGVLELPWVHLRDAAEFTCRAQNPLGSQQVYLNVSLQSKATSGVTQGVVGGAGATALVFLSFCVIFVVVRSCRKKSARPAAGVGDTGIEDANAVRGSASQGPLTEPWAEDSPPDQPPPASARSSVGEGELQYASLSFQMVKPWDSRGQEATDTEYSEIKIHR
Protein translocase subunit SecA (Escherichia coli (strain K12)), sequence (P10408 whole entry): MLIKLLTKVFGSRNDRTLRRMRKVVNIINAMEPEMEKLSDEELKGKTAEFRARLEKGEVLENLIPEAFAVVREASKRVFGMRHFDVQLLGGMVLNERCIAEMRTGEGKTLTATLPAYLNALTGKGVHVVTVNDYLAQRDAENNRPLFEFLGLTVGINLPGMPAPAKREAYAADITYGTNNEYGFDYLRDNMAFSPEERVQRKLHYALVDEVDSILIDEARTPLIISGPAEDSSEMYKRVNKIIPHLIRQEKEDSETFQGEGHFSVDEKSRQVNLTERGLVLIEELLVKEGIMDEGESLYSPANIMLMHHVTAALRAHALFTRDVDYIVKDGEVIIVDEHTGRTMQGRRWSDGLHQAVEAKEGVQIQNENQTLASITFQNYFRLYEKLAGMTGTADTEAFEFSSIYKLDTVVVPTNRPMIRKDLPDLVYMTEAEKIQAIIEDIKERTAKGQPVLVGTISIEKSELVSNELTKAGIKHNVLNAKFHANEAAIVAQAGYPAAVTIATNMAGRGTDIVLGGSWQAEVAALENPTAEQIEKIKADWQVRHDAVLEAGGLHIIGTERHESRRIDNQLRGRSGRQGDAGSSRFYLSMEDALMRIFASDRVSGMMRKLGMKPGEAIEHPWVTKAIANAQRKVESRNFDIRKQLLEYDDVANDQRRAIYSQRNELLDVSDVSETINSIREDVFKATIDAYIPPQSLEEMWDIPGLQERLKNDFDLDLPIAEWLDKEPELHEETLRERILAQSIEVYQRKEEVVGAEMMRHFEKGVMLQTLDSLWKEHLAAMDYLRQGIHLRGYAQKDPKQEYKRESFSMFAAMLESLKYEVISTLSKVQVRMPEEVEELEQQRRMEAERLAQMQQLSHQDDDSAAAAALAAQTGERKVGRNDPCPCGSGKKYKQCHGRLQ
Chromo domain-containing protein 1 (Saccharomyces cerevisiae (strain ATCC 204508 / S288c) (Baker's yeast)), sequence (P32657 whole entry, the tested form may be a part): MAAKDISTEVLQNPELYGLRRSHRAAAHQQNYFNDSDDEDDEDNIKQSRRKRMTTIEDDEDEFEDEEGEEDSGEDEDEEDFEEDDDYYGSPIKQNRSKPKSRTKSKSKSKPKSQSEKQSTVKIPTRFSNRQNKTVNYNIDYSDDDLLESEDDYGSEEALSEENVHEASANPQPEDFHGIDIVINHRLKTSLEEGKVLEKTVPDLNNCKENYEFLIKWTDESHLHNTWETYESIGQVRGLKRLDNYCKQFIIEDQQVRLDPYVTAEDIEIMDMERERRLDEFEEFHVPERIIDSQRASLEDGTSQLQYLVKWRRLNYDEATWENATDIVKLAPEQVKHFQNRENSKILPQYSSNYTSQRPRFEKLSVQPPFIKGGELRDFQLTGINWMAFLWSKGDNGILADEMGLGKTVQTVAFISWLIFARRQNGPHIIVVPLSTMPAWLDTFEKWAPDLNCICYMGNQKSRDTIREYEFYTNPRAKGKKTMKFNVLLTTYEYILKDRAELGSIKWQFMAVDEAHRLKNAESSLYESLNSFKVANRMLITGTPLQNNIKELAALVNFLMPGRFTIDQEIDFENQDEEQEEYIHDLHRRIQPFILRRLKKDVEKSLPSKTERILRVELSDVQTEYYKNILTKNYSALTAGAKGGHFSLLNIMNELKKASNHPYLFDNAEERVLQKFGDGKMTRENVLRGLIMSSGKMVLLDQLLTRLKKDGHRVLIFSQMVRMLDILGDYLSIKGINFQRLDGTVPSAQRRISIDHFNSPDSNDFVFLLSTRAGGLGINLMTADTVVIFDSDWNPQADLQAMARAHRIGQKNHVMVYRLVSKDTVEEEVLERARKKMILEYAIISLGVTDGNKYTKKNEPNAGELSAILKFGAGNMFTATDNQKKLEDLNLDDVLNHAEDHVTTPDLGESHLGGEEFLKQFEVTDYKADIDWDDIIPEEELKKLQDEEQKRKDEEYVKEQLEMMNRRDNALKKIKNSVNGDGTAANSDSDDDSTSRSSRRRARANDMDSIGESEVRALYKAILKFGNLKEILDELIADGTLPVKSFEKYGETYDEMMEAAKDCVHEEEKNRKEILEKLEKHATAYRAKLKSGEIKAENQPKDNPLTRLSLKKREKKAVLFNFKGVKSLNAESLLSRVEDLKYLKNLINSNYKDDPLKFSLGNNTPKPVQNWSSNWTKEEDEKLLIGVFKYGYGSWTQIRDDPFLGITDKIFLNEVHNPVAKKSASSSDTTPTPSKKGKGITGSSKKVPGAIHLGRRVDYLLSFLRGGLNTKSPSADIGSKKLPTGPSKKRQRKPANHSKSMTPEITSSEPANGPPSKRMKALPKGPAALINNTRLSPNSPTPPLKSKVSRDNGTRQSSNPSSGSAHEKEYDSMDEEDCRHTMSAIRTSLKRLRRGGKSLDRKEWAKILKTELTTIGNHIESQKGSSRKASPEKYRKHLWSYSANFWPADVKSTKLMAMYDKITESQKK

Take `CC(C(=O)N1CCN(c2ccccc2Cl)CC1)n1cncn1` (stereo not given): the Percent Effect in assay [1] is -2.18%; in [2], 11.4%; in assay [3], 2.71%; in assay [4], 2.76%; in the assay with Trypanosoma cruzi, 1.33%; in assay [5], -1.07%. In addition, the Percent Effect in assay [6] is 15.3%; in the assay listed under Homo sapiens it was 5.34%; in [7] it was 0%; in assay [8], 10.1%; in [9], -25.6%.
On to `CN(CCc1ccccn1)S(=O)(=O)N1CCCC1c1ccco1` (stereo not given), for which the Percent Effect was 0.19% in [1]; 16.2% in [2]; 2.74% in assay [3]; -10.8% in assay [4]; -9.94% with Trypanosoma cruzi; 4.25% in [5]. Besides, the Percent Effect in assay [6] is 13.1%; in the assay filed under Homo sapiens, 17.6%; in assay [7] it was 6.93%; in assay [8] it was 11%; in assay [9] it was -5.75%.
As for `O=C(NCc1ccncc1)N(Cc1ccccc1F)C1CC1`, the Percent Effect was -6.03% in [1]; 18.7% in [2]; -7.25% in [3]; 29.6% in assay [4]; 10.2% in the assay with Trypanosoma cruzi; 51% in assay [5]. For the same compound, the Percent Effect was 17.1% in assay [6]; 5.89% in the assay listed under Homo sapiens; 2.73% in assay [7]; 16.1% in [8]; -6.63% in assay [9].
For the compound `O=C(NC1CCCC1)[C@@H]1CN(Cc2nccs2)C[C@H]2OCC[C@H]21`, the Percent Effect in [1] is -5.51%; in assay [2] it was 2.67%; in assay [3], -3.12%; in assay [4] it was -3.59%; in the assay on Trypanosoma cruzi, -1.77%; in assay [5], 1.63%. For the same compound, the Percent Effect was -3.26% in assay [6]; 21.4% in the assay filed under Homo sapiens; 3.19% in assay [7]; -3.85% in assay [8]; 7.18% in assay [9].
Take `COc1ccccc1C(O)CNC(=O)Nc1ncccc1C` (stereo not given): the Percent Effect in assay [1] was -3.85%; in [2], 12.7%; in assay [3], 3.4%; in [4], -8.4%; with Trypanosoma cruzi, 6.52%; in assay [5] it was 0%. Also, the Percent Effect in assay [6] is 8.27%; in the assay filed under Homo sapiens, 16.1%; in assay [7] it was 5.42%; in assay [8], 16.5%; in assay [9], -4.09%.
For `COc1ccc2c(ccn2CCC(=O)O)c1`, the Percent Effect is -6.14% in [1]; 4% in [2]; -3.9% in assay [3]; -8.49% in assay [4]; -8.45% in the assay with Trypanosoma cruzi; -7.22% in assay [5]. For the same compound, the Percent Effect in assay [6] was 6.1%; in the assay filed under Homo sapiens, 21.8%; in assay [7], 3.17%; in assay [8], -5.13%; in [9], -7.85%.
On to `O=C(Nc1ccnc(OC2CCOC2)c1)c1cc(F)ccc1F` (stereo not given), for which the Percent Effect was -5.45% in [1]; -1.39% in [2]; 2.94% in assay [3]; 5.39% in assay [4]; -1.65% in the assay with Trypanosoma cruzi; -2.65% in assay [5]. In addition, the Percent Effect in assay [6] is 11.6%; in the assay filed under Homo sapiens it was 2.19%; in assay [7], -5.26%; in assay [8] it was -10.3%; in [9], 9.81%.
As to `CCCc1nc(NCCCO)c2c(n1)c(C)nn2CC`, the Percent Effect is -3.3% in assay [1]; 6.67% in [2]; 9.08% in [3]; 11.8% in assay [4]; -1.38% in the assay on Trypanosoma cruzi; -9.33% in [5]. Besides, the Percent Effect was 14.2% in [6]; 12.4% in the assay listed under Homo sapiens; 8.47% in assay [7]; 12.8% in assay [8]; -10.1% in assay [9].
On to `CC(C)CN1CCC(C(=O)Nc2cc(C(F)(F)F)c[nH]c2=O)CC1`, for which the Percent Effect in assay [1] was -7.9%; in [2], 10.4%; in assay [3], 4.55%; in assay [4], 14.9%; in the assay on Trypanosoma cruzi, 6.37%; in assay [5], -2.13%. The Percent Effect in [6] is 1.18%; in the assay listed under Homo sapiens, -6.76%; in assay [7], 5.83%; in [8] it was 21.9%; in assay [9] it was -10.2%.
Take `Cc1ccc(NC2CCN(C(=O)COCC(F)(F)F)CC2)nn1`: the Percent Effect is -6.28% in [1]; 6.33% in [2]; -2.75% in [3]; 3.15% in assay [4]; -1.95% with Trypanosoma cruzi; -2.37% in assay [5]. For the same compound, the Percent Effect in [6] amounted to 10.1%; in the assay filed under Homo sapiens, 12.1%; in assay [7] it was 2.08%; in assay [8], 2.53%; in [9] it was 3.78%.
